Test results as given in PMC4552634, “A New Set of Chemical Starting Points with Plasmodium falciparum Transmission-Blocking Potential for Antimalarial Drug Discovery” (PLoS ONE, 2015).
Read-outs that look alike come from different tables or passages of the source. About 3,200 (25%) of roughly 13,000 compounds showed an effect of 50% or more. The list shows a part of the results.

System: P. falciparum stage V gametocytes
Parameters: BacTiter-Glo ATP luminescence viability of purified stage V gametocytes in 384-well plates, per cent inhibition versus DMSO
Conditions: 48 h, 5 µM, inhibitor

SMILES | % Inhibition [%] | % Inhibition (% Inhibition) [%]
COc1ccc(NC(=O)NC2CCN(c3ccnc4cc(Cl)ccc34)C2)cc1 (stereo not drawn) [TCMDC-133647] | -25.5 | –
S=C(Nc1ccccc1Cl)NC1CCC(CN2CCC(c3c[nH]c4ccccc34)CC2)CC1 (stereo not drawn) [TCMDC-140179] | 20.48 | –
Nc1nccc(-c2ccc3c(/C=C/c4ccccc4)cnc(N)c3c2)n1 [TCMDC-136382] | -22.89 | –
C=CCOC(=O)N1CCC(CNCc2cccc(-c3ccc(-c4nc5cccc(C)c5[nH]4)cc3)c2)C1.O=C(O)C(F)(F)F (stereo not drawn) [TCMDC-133040] | 4.148 | –
Cc1cc(=O)c(-c2ccc(OCc3ccc(OC(F)(F)F)cc3)cc2)c(C)[nH]1 [TCMDC-132123] | 25.03 | –
COc1ccc(CCn2c(=N)c(C(=O)NCc3ccccc3)cc3c(=O)n4cccc(C)c4nc32)cc1 [TCMDC-124473] | 6.095 | –
O=C(Nc1cccc(Cl)c1Cl)Nc1ccnc2ccccc12 [TCMDC-139462] | 3.661 | –
CCc1cc(OC)ccc1C1CCN(CCCCNC(=O)c2ccc(NC(=O)c3ccc(Cl)cc3)cc2)CC1 [TCMDC-138360] | -6.372 | –
NC(=O)c1ccc(C(=O)Nc2cccc(-c3ccc(-c4nc5ccc(C(F)(F)F)cc5[nH]4)cc3)c2)cc1 [TCMDC-132193] | -16.46 | –
Cc1ccc(-c2cc(C(=O)Nc3ccc(S(=O)(=O)N4CC(C)OC(C)C4)cc3)[nH]n2)c(O)c1 (stereo not drawn) [TCMDC-125180] | -20.62 | –
CCCCNC(=O)[C@H](CC1CCCCC1)NC(=O)c1ccc(O)c(-c2ccc(OC)cc2)c1 [TCMDC-140803] | 9.095 | –
CN(C)C(=S)N=Nc1c(O)[nH]c2ccccc12 [TCMDC-124262] | -39.06 | –
CCCOc1ccc(C(F)(F)F)cc1NC(=O)c1nc2nc(C)cc(C)n2n1 [TCMDC-125466] | -88.48 | –
O=C(Nc1ccc(Cl)cc1)c1cccc(S(=O)(=O)NC2CCN(CC3CCCCC3)C2)c1 (stereo not drawn) [TCMDC-132483] | -5.409 | –
CC(C)CNC(=O)c1cncc(-c2ccc(CNCCCc3ccccc3)cc2)c1 [TCMDC-134247] | -10.62 | –
COc1ccc(-c2ccc(NC(=O)c3cccc(Cl)c3)cc2)cc1CNC(C)C [TCMDC-132524] | 39.19 | –
CCc1cn2c3c(cc(C(=O)N[C@@H](Cc4cccc(Cl)c4)[C@H](O)CNC4CCOCC4)cc13)N(C)S(=O)(=O)CC2 [TCMDC-135650] | 67.17 | –
COc1ccc(NC(=O)N2CCCN(CCCCCNC(=O)/C=C/c3ccc(Cl)cc3)CC2)cc1Cl [TCMDC-136103] | -49.97 | –
CCCCN(C)CC#Cc1ccc(-c2ccc3[nH]c(C)c(Br)c(=O)c3c2)cn1 [TCMDC-136285] | 11.41 | –
Cc1nc2ccc(NC(=O)c3cc(S(=O)(=O)N(C)C)ccc3Cl)cc2s1 [TCMDC-124375] | 38.91 | –
O=C(C=Cc1cccc(F)c1)NC1CCC(CCN2CCc3ccc(-c4cnccn4)cc3CC2)CC1 (stereo not drawn) [TCMDC-140326] | -57.13 | –
COC(=O)Nc1cc(C(F)(F)F)ccc1N1CCC(CNS(=O)(=O)c2ccc(OC)cc2)CC1 [TCMDC-134157] | 29.26 | –
CCCNC(=O)Nc1cc2cc(-c3ccc(CN4CCCC4)cc3)ccc2n2c(C)nnc12 [TCMDC-136718] | 108.6 | –
O=C(/C=C/c1ccc(Cl)c(Cl)c1)NCCCCCN1CCCN(C(=O)Nc2cc(F)cc(F)c2)CC1 [TCMDC-135751] | -53.24 | –

SMILES | % Inhibition [%] | % Inhibition (% Inhibition) [%]
CCc1cn2c3c(cc(C(=O)N[C@@H](Cc4cccc(F)c4)[C@H](O)CNC4CCCCC4)cc13)N(C)S(=O)(=O)CC2 [TCMDC-135659] | 47.1 | –
COc1ccc(NC(=O)/C=C/c2ccc(-c3ccccc3)cc2)cc1N1CCN(C)CC1 [TCMDC-138979] | -7.206 | –
CCCNC(=O)c1cncc(-c2ccc(CNCCCc3ccccc3)cc2)c1 [TCMDC-134248] | 11.91 | –
O=C(/C=C/c1ccc(C(F)(F)F)cc1)NCCCCCN1CCCN(C(=O)Nc2ccc(Cl)cc2)CC1 [TCMDC-136106] | -46.09 | –
CCN(CC)CCN(Cc1ccc(-c2ccc(C(F)(F)F)cc2)cc1)C(=O)Cn1c(CCc2cccc(F)c2F)nc(=O)c2cc(C)ccc21 [TCMDC-141014] | 48.99 | –
CC(CCc1ccc(OCc2ccccc2)cc1)NCC(O)c1ccccc1 (stereo not drawn) [TCMDC-131472] | 8.257 | –
Cc1cc(F)ccc1Oc1nc(Nc2ccc(N3CCOCC3)c(F)c2)nc2c1S(=O)(=O)CCC2 [TCMDC-135096] | 20 | –
O=C(Nc1cccnc1)c1cn(-c2ccccc2)nc1-c1cccs1 [TCMDC-124055] | -11.35 | –
CN(CCc1ccccc1)c1ncc(-c2ccccc2CNCc2ccccc2O)cn1 [TCMDC-132575] | 53.28 | –
Nc1ncc(OC2CCCCC2)c(N)n1 [TCMDC-137916] | 86.08 | –
CN1CCN(CCCN(Cc2csc(-c3ccc(CNCc4ccccc4)cc3)n2)C(=O)Nc2ccc3ccccc3c2)CC1 [TCMDC-141642] | 43.35 | –
O=C(NC1CCCCC1)N(Cc1cccc(-c2ccc(CNCCc3ccccc3)cc2)c1)C1CCN(Cc2ccccc2)CC1 [TCMDC-140629] | 110.5 | –
CN1CC=C(c2csc3ccc(NC(=O)Nc4ccc(-c5ccncc5)c5ccccc45)cc23)CC1 [TCMDC-139225] | 89.24 | –
COc1cc(CCNC(=N)/C=C/c2ccc(Cl)cc2)ccc1Cl [TCMDC-137457] | 106.7 | –
COc1ccc(CCNCCCCCCNCCc2ccc(Cl)cc2)c(Cl)c1OC [TCMDC-131272] | 114.1 | –
Cc1nc(-c2ccc(-c3ccc(NC(=O)Nc4ccc(I)c(OCCN(C)C)c4)cc3)c(C)c2)no1 [TCMDC-139107] | -54.47 | –
O=C(Nc1cccc(CN2CCCN(Cc3cccc(Cl)c3)CC2)c1)c1ccc(-c2ccccc2)cc1 [TCMDC-141837] | -76.33 | –
Cc1c[nH]c2ccc(/C=C/C(=O)NC3CCC(CCN4CCc5ccc(C#N)cc5CC4)CC3)cc12 (stereo not drawn) [TCMDC-139669] | 1.674 | –
COc1ccc(C(C(=O)NC2CCN(C[C@H](O)c3ccnc4ccc(OC)cc34)CC2)N2CCN(Cc3ccccc3)CC2)cc1 (stereo partly drawn) [TCMDC-140987] | -16.46 | –
O=C(Nc1ccc(Cn2nc(Cl)c(N3CCCNCC3)cc2=O)cc1)c1ccc(-c2ccccc2)cc1 [TCMDC-141693] | 29.71 | –
CCCNCc1ccc(-c2ccc(CN(Cc3cnc(C)cn3)C(=O)c3nn(-c4ccccc4)nc3C)cc2)nc1 [TCMDC-141548] | 27.98 | –
Cc1ccccc1-c1cc(=O)c2cc(NC(=O)c3cccs3)ccc2o1 [TCMDC-124947] | 11.18 | –
COc1nc(NCC(C)C)nc(Oc2ccc(=O)n(Cc3ccccc3)n2)n1 [TCMDC-124913] | 48.86 | –
Cc1ccc(NC(=O)NC2CCN(c3ccnc4ccccc34)CC2)cc1 [TCMDC-133588] | 13.19 | –

SMILES | % Inhibition [%] | % Inhibition (% Inhibition) [%]
N#Cc1ccc2c(c1)CCN(CCC1CCC(NC(=O)/C=C/c3cc(Br)cs3)CC1)CC2 (stereo not drawn) [TCMDC-139841] | -33.15 | –
Cc1cccc(OC(C)C(=O)Nc2cc(C(F)(F)F)ccc2N2CCOCC2)c1 (stereo not drawn) [TCMDC-125116] | -67.15 | –
CCCCCCCN(CCCCCCC)CCNc1cc(C)nc2ccccc12 [TCMDC-137555] | 59.52 | –
Cc1cccc2nc(-c3cccc(-c4ccc(CNCc5cnn(-c6ccccc6)n5)cc4)c3)[nH]c12.O=C(O)C(F)(F)F [TCMDC-132965] | -15.5 | –
O=c1ccc(CNc2nc(NCCc3ccccc3)nc3ccc(Cl)cc23)c[nH]1 [TCMDC-136489] | 35.37 | –
Cc1cccc2nc(-c3ccc(-c4cccc(CNCCCNS(C)(=O)=O)c4)s3)[nH]c12.O=C(O)C(F)(F)F [TCMDC-133078] | -8.111 | –
CN(CCCCN)Cc1ccc(-c2ccc(Cl)cc2)cc1 [TCMDC-140123] | 92.64 | –
CC(C)(Oc1c(C2CCN(CCCCNC(=O)c3ccc(-c4ccc(Cl)cc4)cc3)CC2)ccc2c1CCCC2)C(N)=O [TCMDC-134939] | -3.044 | –
CCN(CC)CCN(Cc1ccc(-c2ccc(C(F)(F)F)cc2)cc1)C(=O)Cn1c(CCc2ccc(F)c(F)c2F)nc(=O)c2ccccc21 [TCMDC-140952] | 68.69 | –
Cc1cccc(CN2CCC(CNC(=O)c3cc4c(-c5ccccc5F)nn(C)c4s3)CC2)c1 [TCMDC-124566] | 59.21 | –
CC(C)(C)c1ccc(/C=C/C(=O)NCCCCCN2CCC(c3c[nH]c4ccccc34)CC2)cc1 [TCMDC-139247] | 18.04 | –
CN1CCC(N(Cc2ccc(-c3ccc(C(F)(F)F)cc3)nc2)C(=O)Cn2c(CCc3cccc(F)c3F)cc(=O)c3ccccc32)CC1 [TCMDC-141407] | 27.49 | –
Cc1noc(C)c1-c1ccc2c(Nc3ccccc3N3CCOCC3)c(C(=O)NCc3ccccc3)cnc2c1.Cl [TCMDC-136667] | -0.5011 | –
N#Cc1ccc2c(c1)CN(CC[C@H]1CC[C@H](NC(=O)/C=C/c3c[nH]c4ccccc34)CC1)CC2 [TCMDC-139133] | – | 11.83
Cc1cc(-c2ccc(CNCc3ccc(F)cc3)cc2)ccc1S(=O)(=O)NCCN1CCCC1 [TCMDC-132291] | 38.43 | –
COc1ccc2nccc([C@@H](O)CN3CCC(NCc4ccc5c(c4)NC(=O)CO5)CC3)c2c1 [TCMDC-140793] | 20.76 | –
CCCc1cn2c3c(cc(C(=O)N[C@@H](Cc4ccccc4)[C@H](O)CNC4CCCCC4)cc13)N(CC)S(=O)(=O)CC2 [TCMDC-135773] | 81.38 | –
O=C(Cn1c(=O)cnc2ccccc21)Nc1cccc(C(=O)Nc2cccc(C(F)(F)F)c2)c1 [TCMDC-125468] | 18.7 | –
Cc1ccc(CCNCC(O)c2cccc(C(F)(F)F)c2)cc1 (stereo not drawn) [TCMDC-131447] | 15.63 | –
c1ccc(-c2cc(NCc3cccc4ccccc34)c3[nH]ncc3n2)cc1 [TCMDC-139455] | 76.18 | –
CN(C)CCN(C)Cc1ccc(-c2ccc3c(Nc4ccc(F)cc4Cl)ccnc3c2)o1 [TCMDC-138447] | 57.57 | –
Cc1sc(N2CCN(C)CC2)nc1C(=O)Nc1ccc(F)cc1C(F)(F)F [TCMDC-134302] | -2.511 | –
O=C(Nc1ccc(-c2cccc(-c3nc4ccc(F)cc4[nH]3)c2)cc1)c1ccncc1 [TCMDC-136957] | -5.175 | –
O=C(Nc1ccc(OC2CCN(Cc3ccccc3)CC2)c(Cl)c1)c1ccco1 [TCMDC-133966] | 63.08 | –
